# In PubChem BioAssay:
# The source made the active and inactive calls.
# What was measured:
# [1] = test system: PRMT1 (protein arginine N-methyltransferase 1); test: small molecules binding arginine methyltransferase PRMT1 – biochemical, small-molecule microarray, 635 nm fluorescence, primary screen (AID 1088); details: higher = more signal;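 further: binding of Prmt1 protein to compounds spotted on small-molecule microarray slides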
# [2] = growth effects on S. cerevisiae YJM789 – YJM789 clinical isolate, OD600, 24 h, basal, primary screen (AID 1089); details: higher = more signal, called active from +8 up or from −8 down;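 further: growth of clinical yeast isolate S. cerevisiae YJM 789 seeded 1000 cells per well; test concentration not given here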
# [3] = S. pombe growth modifiers, basal conditions – strain 972, OD600, 24 h, no modulator, primary screen (AID 1090);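 further: basal condition with compound alone and no growth modifier present; test concentration not given here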; details: S. pombe 972 growth, higher = more signal, called active from +8 up or from −8 down
# [4] = budding yeast growth modifiers under rapamycin – strain BY4716, OD600, 96 h, primary screen (AID 1091); further: test concentration not given here; details: S. cerevisiae BY4716 + rapamycin, higher = more signal, called active from +8 up or from −8 down
# [5] = biological target: Torsin-1A-interacting protein 2 (Homo sapiens) (UniProt Q8NFQ8); test: small molecules binding lysate-expressed LULL1 – cell lysate, human LULL1 lysate, 635/667 nm fluorescence, primary screen (AID 1092); details: small-molecule microarray, hLULL1 lysate binding, 635 nm fluorescence; higher = more signal;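 further: probe is lysate of COS7 cells overexpressing human LULL1; score merges per-feature 667 nm fluorescence with signal-to-noise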
# Torsin-1A-interacting protein 2 (Homo sapiens), sequence (Q8NFQ8 whole entry, looked up): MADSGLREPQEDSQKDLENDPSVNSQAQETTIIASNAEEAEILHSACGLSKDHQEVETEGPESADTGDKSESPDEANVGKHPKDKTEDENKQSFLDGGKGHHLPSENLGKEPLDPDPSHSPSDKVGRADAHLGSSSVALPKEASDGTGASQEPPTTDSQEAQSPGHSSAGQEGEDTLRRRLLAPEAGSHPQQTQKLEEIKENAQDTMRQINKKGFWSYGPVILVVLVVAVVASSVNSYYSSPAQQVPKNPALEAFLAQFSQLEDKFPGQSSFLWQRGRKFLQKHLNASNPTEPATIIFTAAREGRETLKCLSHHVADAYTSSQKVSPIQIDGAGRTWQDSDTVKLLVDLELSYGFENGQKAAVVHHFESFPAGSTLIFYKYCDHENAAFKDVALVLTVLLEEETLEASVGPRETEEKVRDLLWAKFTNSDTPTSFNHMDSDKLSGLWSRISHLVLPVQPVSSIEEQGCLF
# [6] = optical density change of DRC41 E. coli – strain DRC41, OD650, 24 h, E. coli filamentation project, primary screen (AID 1093);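 further: MC1000 strain lacking acrAB efflux and sulA so SOS filamentation is blocked; test concentration not given here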; details: E. coli DRC41 growth, higher = more signal, called active from +8 up or from −8 down
# [7] = probe aLefty2 binding to arrayed compounds – biochemical, biotinylated probe, 635/667 nm fluorescence, primary screen (AID 1094); details: small-molecule microarray, higher = more signal;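 further: score merges spot fluorescence near 667 nm with spot signal-to-noise ratio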
# [8] = test system: Noggin (protein binding on small-molecule microarray); test: small molecules binding Noggin protein – biochemical, 635/667 nm fluorescence, primary screen (AID 1095); details: 635 nm fluorescence, higher = more signal;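 further: score merges 667 nm feature fluorescence with signal to noise over triplicate slides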
# [9] = biological target: Neurogenic locus notch homolog protein 3 (Homo sapiens) (UniProt Q9UM47); test: small molecules binding NOTCH3 protein – biochemical, 635/667 nm fluorescence, primary screen (AID 1096); details: small-molecule microarray, 635 nm fluorescence, higher = more signal
# Neurogenic locus notch homolog protein 3 (Homo sapiens), sequence (Q9UM47 whole entry, looked up): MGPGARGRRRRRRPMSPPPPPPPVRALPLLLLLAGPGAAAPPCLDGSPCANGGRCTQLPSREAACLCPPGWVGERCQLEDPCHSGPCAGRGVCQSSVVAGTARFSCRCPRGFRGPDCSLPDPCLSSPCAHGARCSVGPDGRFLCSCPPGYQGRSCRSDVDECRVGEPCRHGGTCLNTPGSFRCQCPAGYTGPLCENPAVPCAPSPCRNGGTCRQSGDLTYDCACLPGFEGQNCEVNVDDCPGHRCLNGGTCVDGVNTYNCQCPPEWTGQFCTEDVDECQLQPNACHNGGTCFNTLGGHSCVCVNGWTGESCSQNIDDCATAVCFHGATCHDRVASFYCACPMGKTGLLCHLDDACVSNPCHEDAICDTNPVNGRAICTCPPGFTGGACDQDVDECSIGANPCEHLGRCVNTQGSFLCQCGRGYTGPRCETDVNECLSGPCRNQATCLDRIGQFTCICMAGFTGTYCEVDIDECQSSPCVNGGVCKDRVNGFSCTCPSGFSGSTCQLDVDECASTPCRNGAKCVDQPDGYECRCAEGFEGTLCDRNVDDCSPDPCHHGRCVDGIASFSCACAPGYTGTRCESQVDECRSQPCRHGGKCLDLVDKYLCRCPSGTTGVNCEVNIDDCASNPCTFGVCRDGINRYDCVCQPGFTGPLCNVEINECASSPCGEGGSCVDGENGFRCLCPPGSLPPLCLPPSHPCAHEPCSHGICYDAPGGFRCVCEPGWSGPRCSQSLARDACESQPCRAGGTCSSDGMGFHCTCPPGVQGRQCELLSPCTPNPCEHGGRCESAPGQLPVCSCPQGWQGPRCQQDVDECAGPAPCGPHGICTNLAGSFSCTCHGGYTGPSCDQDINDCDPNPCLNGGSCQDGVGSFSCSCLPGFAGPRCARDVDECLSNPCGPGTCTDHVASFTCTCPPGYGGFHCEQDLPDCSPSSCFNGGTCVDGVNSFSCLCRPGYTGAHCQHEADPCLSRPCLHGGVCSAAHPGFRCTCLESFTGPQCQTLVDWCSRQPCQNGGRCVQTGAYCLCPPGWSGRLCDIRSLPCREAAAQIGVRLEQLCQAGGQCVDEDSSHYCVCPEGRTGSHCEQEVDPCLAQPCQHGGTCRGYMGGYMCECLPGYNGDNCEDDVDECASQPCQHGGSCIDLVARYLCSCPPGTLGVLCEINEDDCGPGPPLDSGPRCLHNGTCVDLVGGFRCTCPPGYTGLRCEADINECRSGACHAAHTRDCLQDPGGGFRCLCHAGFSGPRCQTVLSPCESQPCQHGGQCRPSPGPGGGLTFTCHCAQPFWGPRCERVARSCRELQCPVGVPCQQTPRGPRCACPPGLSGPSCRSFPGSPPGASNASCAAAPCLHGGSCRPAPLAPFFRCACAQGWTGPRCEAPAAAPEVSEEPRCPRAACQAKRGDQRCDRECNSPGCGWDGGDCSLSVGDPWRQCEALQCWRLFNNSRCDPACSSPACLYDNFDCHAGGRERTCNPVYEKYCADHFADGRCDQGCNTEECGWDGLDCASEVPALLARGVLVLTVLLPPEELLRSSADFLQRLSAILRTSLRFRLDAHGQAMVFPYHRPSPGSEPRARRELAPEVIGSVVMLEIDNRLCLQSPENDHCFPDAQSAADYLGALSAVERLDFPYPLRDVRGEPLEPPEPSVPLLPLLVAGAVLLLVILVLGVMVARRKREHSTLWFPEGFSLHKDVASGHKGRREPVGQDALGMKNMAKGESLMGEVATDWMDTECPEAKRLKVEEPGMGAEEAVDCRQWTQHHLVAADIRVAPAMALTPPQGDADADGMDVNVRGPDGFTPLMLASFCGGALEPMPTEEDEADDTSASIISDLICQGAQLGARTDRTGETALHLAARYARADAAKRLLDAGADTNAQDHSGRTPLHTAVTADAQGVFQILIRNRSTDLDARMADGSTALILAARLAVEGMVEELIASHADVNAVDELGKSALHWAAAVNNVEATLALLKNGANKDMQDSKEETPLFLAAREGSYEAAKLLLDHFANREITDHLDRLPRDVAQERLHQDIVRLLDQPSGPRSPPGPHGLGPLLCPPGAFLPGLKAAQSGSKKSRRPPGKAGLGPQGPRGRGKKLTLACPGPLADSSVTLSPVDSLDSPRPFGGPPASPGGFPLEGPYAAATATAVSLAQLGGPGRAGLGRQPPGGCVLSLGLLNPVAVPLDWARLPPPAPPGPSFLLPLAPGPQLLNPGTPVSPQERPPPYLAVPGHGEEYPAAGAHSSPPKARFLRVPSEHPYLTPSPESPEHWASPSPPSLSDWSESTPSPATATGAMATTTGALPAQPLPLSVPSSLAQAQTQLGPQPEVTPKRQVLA
# [10] = probe aEGFR binding to arrayed compounds – biochemical, biotinylated probe, 635/667 nm fluorescence, primary screen (AID 1097); details: small-molecule microarray, higher = more signal;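 further: probe is a biotinylated anti-EGFR antibody binding compounds printed on slides; score combines fluorescence near 667 nm and signal to noise of each spot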
# [11] = test system: Plasmodium falciparum Sir2 (PF13_0152, Sir2A); test: Plasmodium falciparum Sir2A binding compounds – biochemical, small-molecule microarray, 635 nm fluorescence, primary screen (AID 1098); details: fluorescence 635 nm, higher = more signal;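 further: score merges spot fluorescence intensity with its signal-to-noise ratio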
# [12] = probe aDKK1 binding to arrayed compounds – biochemical, biotinylated probe, 635/667 nm fluorescence, primary screen (AID 1099); details: small-molecule microarray, higher = more signal;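 further: score merges 667nm spot fluorescence with signal to noise across triplicate slides; reference of the scale not given here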
# [13] = probe aCHRDL2 binding to arrayed compounds – biochemical, biotinylated probe, 635/667 nm fluorescence, primary screen (AID 1100); details: small-molecule microarray, higher = more signal
# [14] = change in splice reporter luminescence, either direction, cell-based, HEK293, spliceosome inhibition project, primary screen (AID 1101); details: HEK293 splicing luciferase reporter, 24 h, higher = more signal, called active from +8 up or from −8 down;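 further: HEK293 cells carrying a splicing-competent luciferase reporter gene; test concentration not given here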
# [15] = biological target: Fibroblast growth factor 10 (Homo sapiens) (UniProt O15520); test: compounds binding fibroblast growth factor 10 – biochemical, small-molecule microarray, 635 nm fluorescence, primary screen (AID 1102); details: FGF10 binding, fluorescence 635 nm, higher = more signal
# Fibroblast growth factor 10 (Homo sapiens), sequence (O15520 whole entry, looked up): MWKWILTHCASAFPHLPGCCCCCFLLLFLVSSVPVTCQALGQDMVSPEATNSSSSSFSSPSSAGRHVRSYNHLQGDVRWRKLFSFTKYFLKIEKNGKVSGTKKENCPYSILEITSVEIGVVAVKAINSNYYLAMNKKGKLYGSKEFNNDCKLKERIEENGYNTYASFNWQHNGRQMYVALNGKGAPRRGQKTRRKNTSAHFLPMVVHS
# [16] = test system: glycogen synthase kinase-3 (GSK3A per assay name; protocol says GSK3B); test: compounds binding glycogen synthase kinase-3 – biochemical, small-molecule microarray, 635 nm fluorescence, GSK3A, primary screen (AID 1103); details: fluorescence 635 nm, higher = more signal; further: the record names both GSK3A and GSK3B
# [17] = biological target: Epidermal growth factor receptor (Homo sapiens) (UniProt P00533); test: compounds binding epidermal growth factor receptor – biochemical, small-molecule microarray, 635 nm fluorescence, primary screen (AID 1104); details: EGFR binding, higher = more signal;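 further: score merges 667 nm emission intensity with spot signal to noise over triplicate slides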
# Epidermal growth factor receptor (Homo sapiens), sequence (P00533 whole entry, looked up): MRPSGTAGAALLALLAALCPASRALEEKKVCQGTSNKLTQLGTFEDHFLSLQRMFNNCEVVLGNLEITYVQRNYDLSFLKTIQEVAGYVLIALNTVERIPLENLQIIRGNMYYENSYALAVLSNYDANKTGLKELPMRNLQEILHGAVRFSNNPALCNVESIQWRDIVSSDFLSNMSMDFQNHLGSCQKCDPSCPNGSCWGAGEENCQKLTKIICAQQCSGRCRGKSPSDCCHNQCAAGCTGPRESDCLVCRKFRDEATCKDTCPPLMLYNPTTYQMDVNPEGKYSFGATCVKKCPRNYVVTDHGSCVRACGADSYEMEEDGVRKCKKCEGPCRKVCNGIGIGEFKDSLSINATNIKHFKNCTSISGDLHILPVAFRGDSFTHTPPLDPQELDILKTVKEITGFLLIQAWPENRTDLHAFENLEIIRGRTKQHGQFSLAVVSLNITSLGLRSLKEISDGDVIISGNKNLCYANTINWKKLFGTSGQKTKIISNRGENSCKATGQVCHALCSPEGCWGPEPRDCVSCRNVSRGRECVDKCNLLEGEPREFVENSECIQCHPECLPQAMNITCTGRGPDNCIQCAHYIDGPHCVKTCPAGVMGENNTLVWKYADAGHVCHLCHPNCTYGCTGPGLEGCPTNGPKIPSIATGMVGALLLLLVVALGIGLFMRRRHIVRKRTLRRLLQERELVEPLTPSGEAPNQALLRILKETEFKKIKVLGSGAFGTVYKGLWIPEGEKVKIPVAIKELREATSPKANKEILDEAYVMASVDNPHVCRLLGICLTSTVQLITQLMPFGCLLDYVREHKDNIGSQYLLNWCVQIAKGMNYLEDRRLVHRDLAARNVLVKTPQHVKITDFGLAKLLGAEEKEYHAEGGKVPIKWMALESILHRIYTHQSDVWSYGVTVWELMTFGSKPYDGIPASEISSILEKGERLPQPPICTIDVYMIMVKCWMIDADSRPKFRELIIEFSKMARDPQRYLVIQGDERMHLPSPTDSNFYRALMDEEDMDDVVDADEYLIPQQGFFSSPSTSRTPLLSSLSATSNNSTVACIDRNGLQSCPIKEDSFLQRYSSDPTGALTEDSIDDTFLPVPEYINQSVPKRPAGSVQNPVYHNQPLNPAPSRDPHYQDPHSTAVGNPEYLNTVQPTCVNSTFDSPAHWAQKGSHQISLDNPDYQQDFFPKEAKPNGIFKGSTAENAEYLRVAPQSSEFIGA
# [18] = biological target: Follistatin-related protein 3 (Homo sapiens) (UniProt O95633); test: compounds binding follistatin-related protein 3 – biochemical, small-molecule microarray, 635 nm fluorescence, primary screen (AID 1105); details: FSTL3 binding, higher = more signal;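 further: score merges emission near 667 nm and signal to noise per printed spot across three slides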
# Follistatin-related protein 3 (Homo sapiens), sequence (O95633 whole entry, looked up): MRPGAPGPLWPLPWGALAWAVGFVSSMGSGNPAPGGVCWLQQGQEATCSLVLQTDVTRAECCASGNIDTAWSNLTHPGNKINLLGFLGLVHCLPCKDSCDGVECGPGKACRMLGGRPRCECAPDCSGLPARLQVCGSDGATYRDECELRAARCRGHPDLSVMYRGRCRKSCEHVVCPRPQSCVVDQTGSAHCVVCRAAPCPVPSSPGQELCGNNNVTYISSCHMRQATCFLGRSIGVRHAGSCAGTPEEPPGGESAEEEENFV
# [19] = biological target: Dickkopf-related protein 1 (Homo sapiens) (UniProt O94907); test: small molecules binding DKK1 protein – biochemical, small-molecule microarray, 635 nm fluorescence scan, primary screen (AID 1106); details: higher = more signal;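 further: score merges emission near 667 nm with signal to noise over three replicate slides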
# Dickkopf-related protein 1 (Homo sapiens), sequence (O94907 whole entry, looked up): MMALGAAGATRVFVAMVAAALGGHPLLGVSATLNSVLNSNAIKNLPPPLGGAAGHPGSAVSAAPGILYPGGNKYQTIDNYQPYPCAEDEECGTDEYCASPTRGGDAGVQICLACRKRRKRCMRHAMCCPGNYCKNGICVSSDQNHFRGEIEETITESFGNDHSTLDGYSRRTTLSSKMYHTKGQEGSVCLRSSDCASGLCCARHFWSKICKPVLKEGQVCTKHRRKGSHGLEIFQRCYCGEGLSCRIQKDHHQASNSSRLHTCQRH
# [20] = test system: Inhibin beta A chain (activin A); test: small molecules binding activin A – biochemical, small-molecule microarray, 635 nm fluorescence scan, primary screen (AID 1107); details: INHBA, higher = more signal;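 further: mouse activin A protein probed at 4.33 µg/mL on printed slides; score merges bound-protein fluorescence near 667 nm with spot signal-to-noise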
Structure (SMILES),composite z-score [1],z-score [2],z-score [3],z-score [4],composite z-score [5],z-score [6],composite z-score [7],composite z-score [8],composite z-score [9],composite z-score [10],composite z-score [11],composite z-score [12],composite z-score [13],z-score [14],composite z-score [15],composite z-score [16],composite z-score [17],composite z-score [18],composite z-score [19],composite z-score [20]
CCCCC(=C=CC[C@H](O)c1ccc(OCCO)cc1)C[C@H](O)COCc1ccccc1,0.857,0.85 (inactive),-1.43 (inactive),-0.374 (inactive),1.36,0.125 (inactive),-0.116,0.395,-0.36,0.0028,1.07,-0.221,-0.0323,-0.639 (inactive),0.793,-0.171,-0.304,-0.603,-0.259,1.12
COc1ccc(CCNC(=O)[C@@]2(Cc3ccccc3I)c3ccccc3C(=O)N(Cc3ccccc3Cl)[C@H]2c2ccc(CO)cc2)cc1,1.46,-0.372 (inactive),-0.645 (inactive),-0.0387 (inactive),2.35,-1.3 (inactive),0.23,-0.383,0.0854,0.0284,1.79,0.316,0.646,-1.55 (inactive),0.202,-0.181,-0.662,-0.407,-0.735,0.0137
CC1(C)C(=O)C(c2ccccc2)=C2CN3C(=O)N(CCc4ccccc4)C(=O)C3(Cc3ccc(C(F)(F)F)cc3)C=C21 (stereo not given),-0.362,1.32 (inactive),2.01 (inactive),3.28 (inactive),2.65,-1.21 (inactive),0.208,-0.0717,1.13,0.284,0.9,1.01,1.12,0.701 (inactive),0.472,0.288,-0.0744,0.717,-1.01,0.721
COc1ccc(C#Cc2ccc3c(c2)[C@]2(C(=O)N3)[C@H](C(=O)Nc3nc4ccccc4s3)[C@H]3C(=O)O[C@H](c4ccccc4)[C@H](c4ccccc4)N3[C@@H]2c2ccccc2OCCO)cc1,1.36,2.56 (inactive),1.53 (inactive),1.59 (inactive),3.08,2.62 (inactive),-0.0949,0.486,1.13,-0.106,0.465,0.243,-0.125,0.17 (inactive),0.463,0.933,0.19,0.821,0.47,0.648
C=C(COC)/C(=C/C[C@@H](OC(C)=O)c1ccc(CO)o1)c1cc(C(=O)OC)ccc1OC,1.02,0.932 (inactive),0.369 (inactive),0.264 (inactive),1.81,0.0184 (inactive),-0.166,1.07,0.711,-0.0828,0.403,-0.138,-0.0929,0.36 (inactive),1.17,0.0212,-0.725,-0.185,-0.305,1.08
CC(C)C[C@@H]1NC(=O)CNC(=O)[C@@]23C(=O)N[C@@H](Cc4ccccc4)C2[C@H](C)[C@@]2(C)O[C@H]2C3/C=C/C/C=C\CNC1=O (stereo not given in full),1.31,-0.536 (inactive),-0.26 (inactive),-0.0716 (inactive),2.72,-0.461 (inactive),-0.159,0.363,1.01,-0.0828,0.15,-0.212,-0.445,0.426 (inactive),0.569,1.15,0.366,1.04,0.568,1.25
COC(=O)c1c2oc(c1C(=O)OC)C(=O)N1CCC[C@H]1Cn1nncc1CN(Cc1ccccc1)C(=O)N[C@H](CO)CC2,0.97,0.955 (inactive),-0.086 (inactive),0.613 (inactive),0.983,1.24 (inactive),-0.116,0.743,0.2,0.471,0.614,-0.304,-0.0048,0.733 (inactive),0.627,-0.103,0.327,-0.0361,-0.113,0.309
Cc1ccc(S[C@]2(C(=O)NC(C)C)CC(=O)N(C(C)C)[C@@H]2c2ccc(CO)cc2I)cc1,0.841,-0.466 (inactive),-0.222 (inactive),-0.294 (inactive),1.53,0.529 (inactive),-0.0654,-0.337,-0.196,-0.144,0.476,0.0345,0.706,-0.714 (inactive),-0.101,-0.498,-0.56,0.298,-0.484,0.904
CS(=O)(=O)CCOC(=O)C1=CC(CCCO)=CC(C2CC2)N(Cc2cccc(OC(F)(F)F)c2)C=C1C(=O)OCCS(C)(=O)=O (stereo not given),0.757,-0.725 (inactive),-2.34 (inactive),-1.75 (inactive),2.29,-0.917 (inactive),0.203,-0.0678,0.0213,-0.106,1.09,0.0231,-0.0768,0.155 (inactive),0.039,0.306,-0.0252,0.054,-0.325,0.911
NC(=O)N1C(=O)C2C(C1=O)C1C=C(CCCO)C2C(C2CC2)N1Cc1cccc(OC(F)(F)F)c1 (stereo not given),0.639,-0.897 (inactive),-0.497 (inactive),-1.47 (inactive),2.63,-0.284 (inactive),-0.249,-0.0319,-0.538,-0.184,1.59,-0.306,-0.345,0.0948 (inactive),0.075,-0.186,-0.595,-0.494,-0.0361,0.561
